# Assay outcomes deposited in PubChem by National Center for Advancing Translational Sciences (NCATS).
# Rows were chosen to be rich in hits. Some 13% of all compounds tested hit in one or more screens of this group.
# HADH2 inhib – inhibitors of human HADH2 dehydrogenase; Q99714; recombinant HADH2, NADH fluorescence, beta-hydroxybutyryl-CoA; Potency, µM (highest dose often 57.1 µM), most hits filed as inhibitors; 73,000 tested, 3.4% active; also: nearly all actives have a fitted effect of over 60% in size
#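 Activity measured as NADH fluorescence gain (360/450 nm), taken as the change between first and last reads of a 4-min kinetic run. Conditions: pH 9.0 Tris buffer, 20 nM E. coli-expressed His-tagged enzyme, 1 mM NAD+, 90 uM beta-hydroxybutyryl-CoA; 15-min compound preincubation.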
# A350 autofl – compound fluoresces in the Alexa 350 spectral region. Compound autofluorescence, 340/450 nm, Alexa 350 dye-equivalents; active compounds read high. 59,000 tested, 11% active. max dye-equivalent concentration, M; in the data active = max dye-equivalent concentration above about 10 nM; inconclusive = mostly about 1.1 nM to 9.6 nM
# GBA activity – modulators of human glucocerebrosidase | P04062 | purified enzyme, resorufin glucoside fluorescence (screen aimed at inhibitors), 20 min | Potency, µM | 48,000 tested, 1.1% active | AID 360; in the data active = potency below about 15 µM; inconclusive = mostly about 16 µM to 33 µM;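 also: the screen sought inhibitors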
# Target sequence (P04062 whole entry, looked up): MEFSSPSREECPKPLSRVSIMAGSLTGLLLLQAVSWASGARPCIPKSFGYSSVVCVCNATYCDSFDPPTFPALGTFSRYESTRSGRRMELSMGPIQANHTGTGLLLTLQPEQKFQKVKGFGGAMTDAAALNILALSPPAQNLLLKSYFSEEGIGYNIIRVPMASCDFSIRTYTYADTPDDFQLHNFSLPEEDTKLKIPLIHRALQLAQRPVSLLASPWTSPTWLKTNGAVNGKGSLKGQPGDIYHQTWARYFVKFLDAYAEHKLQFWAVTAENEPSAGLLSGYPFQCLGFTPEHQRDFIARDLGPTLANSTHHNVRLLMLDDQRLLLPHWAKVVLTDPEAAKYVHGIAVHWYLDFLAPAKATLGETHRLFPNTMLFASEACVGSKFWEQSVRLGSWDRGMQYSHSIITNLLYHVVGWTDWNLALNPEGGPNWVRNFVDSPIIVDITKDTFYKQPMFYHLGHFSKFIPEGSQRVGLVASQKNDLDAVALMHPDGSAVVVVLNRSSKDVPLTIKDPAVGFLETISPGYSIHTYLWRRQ
#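 Normal human glucocerebrosidase (0.2 nM final) was assayed with resorufin β-D-glucopyranoside (30 uM final) in 50mM citric acid/KH2PO4, 10mM sodium taurocholate, 0.01% tween-20, pH 5.9. Compounds were titrated; fluorescence (Ex 548, Em 600) read after 20 min at RT.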
# 4-MU autofl – 4-MU region autofluorescence; compound autofluorescence, 340/450 nm, 4-MU equivalents; active compounds read high; 59,000 tested, 11% active; AID 589; max dye-equivalent concentration, M; in the data active = max dye-equivalent concentration above about 10 nM; inconclusive = mostly about 1.1 nM to 9.6 nM
#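 Compounds in 100 mM Tris, pH 8.0, incubated 15 min at room temperature, then fluorescence read at 340 nm excitation/450 nm emission. Signal converted to 4-MU dye-equivalent concentration using an on-plate six-point 4-MU standard curve.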
# HSD17B inh – HSD17B dehydrogenase inhibition. Q99714. recombinant HSD17B10, NADH fluorescence kinetic. Potency, µM (series often up to 57.1 µM), usual class: inhibitors. 75,000 tested, 7.6% active. AID 893;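 also: the protocol describes HADH2 (HSD17B10) and not the HSD17B4 of the title; nearly all actives have a fitted effect of over 70% in size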
#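 Enzyme plus compound, 15 min room temperature; substrate mix added (NAD+ 1 mM, beta-hydroxybutyryl-CoA 90 uM final); plates read kinetically for NADH fluorescence. HADH2 was His-tagged, E. coli-derived, 20 nM.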
# AID923 – qHTS Assay for Allosteric/Competitive Inhibitors of Caspase-1: Spectroscopic Profiling in AFC Spectral Region | compound fluorescence, AFC spectral region (405/520 nm) | Potency, µM (top dose mostly 57.5 µM), most hits filed as activators | AID 923, 2007 | 75,000 tested, 1.1% active
#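 Baseline compound fluorescence (AFC region, 405 nm ex/520 nm em) taken from the intercept of kinetic reads with 50 nM caspase-1 and 5 uM Ac-WEHD-AFC; normalized to an on-plate AFC standard curve; compounds titrated up to 57 uM.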
# Numbers stand for hits; - = inactive; ? = inconclusive; . = no result shown; ! = not active in a repeat; [ ] = remark or other dose. Unless noted, calls follow the shape of the dose curve; as a rule, active = well fitted curve in the direction sought with a large enough effect; inconclusive = small, poorly fitted or top-dose-only effect, or another doubt; inactive = no such curve, though single readings can be large; an effect the other way counts as inactive or inconclusive.
SMILES,HADH2 inhib,A350 autofl,GBA activity,4-MU autofl,HSD17B inh,AID923
Cc1cc(=O)oc2cc(OCC#N)ccc12,-,.,.,.,31.6µM,-
COc1ccc(NS(=O)(=O)c2cccc(-c3nnc4n3CCCCC4)c2)cc1,-,-,-,-,-,-
COc1ccc(NC(=O)Nc2ccccc2C(=O)N2CCCC2)cc1,-,-,-,-,-,-
CN(N=O)c1ccc(/C=C\c2ccnc3ccccc23)cc1,-[11.4 µM],2.8e-07M,.,2.5e-07M,4µM,-[11.5 µM]
COCCc1ccc(OC[C@H](O)CNC(C)C)cc1,-,-,.,-,-,-
COc1ncc2nc(-c3ccc(Cl)cc3)c(=O)n(CCC#N)c2n1,-,?,.,?,-,-
CC1CCN(c2ccc(C(=O)O)cc2N)CC1,-,-,-,-,25.1µM,-
Clc1ccc(CSc2ncnc3c2ncn3[C@@H]2CCCCO2)cc1,-[11.4 µM],-,.,-,-[11.4 µM],-[11.5 µM]
O=C1c2ccccc2NC2(CCCCC2)N1c1ccc(O)cc1,?,3.8e-07M,-,3.98e-07M,?,-
O=C1c2ccccc2C(=O)N1CSc1ncccn1,-,.,.,.,-,-
CS(=O)(=O)c1ccc2nc(NC(=O)Oc3ccccc3)sc2c1,-,8.31e-08M,-,7.97e-08M,-,-
Cc1ccc(O)c(C(=O)c2cnn(C(=O)Cc3csc(C)n3)c2)c1,?,5.42e-08M,-,3.27e-08M,-,-
O=C(CSC1=NCCS1)N1CCc2ccccc21,-,?,-,-,-,-
Cc1cc(C)n(-c2ccc(Cl)c(C(=O)Nc3ccc(-c4nnc5n4CCCCC5)cc3)n2)n1,-,-,.,-,-,-
CC1=C(C(=O)NCc2ccccn2)C2(CCC(C)CC2)OC1=O (stereo not given),-,.,.,.,-,-
CCCc1nc2ccccc2c(=O)n1/N=C/c1ccccc1O,-,-,-,-,12.6µM,-
Cc1ccc(C)c(N2CCN(C(=O)CCCn3c(=S)[nH]c4cc5c(cc4c3=O)OCO5)CC2)c1,-,-,15,-,-,-
COc1ccccc1NC(=O)CSc1nccc(=O)[nH]1,-,1.1e-07M,-,1.2e-07M,3.2µM,?
Cc1cc(C)nc(-n2c(Nc3ccccc3)cc(=O)c3c(C)n(-c4ccccc4)c(=O)nc32)n1,-[11.4 µM],.,.,.,-,-
COCC(=O)N1CCC[C@@]2(CCN(c3ccccc3)C2)C1,-,-,.,-,-,-
Cc1ccc(C(=O)Nc2ccc(S(=O)(=O)O)c3cc(S(=O)(=O)O)cc(S(=O)(=O)O)c23)cc1NC(=O)c1cccc(NC(=O)Nc2cccc(C(=O)Nc3cc(C(=O)Nc4ccc(S(=O)(=O)O)c5cc(S(=O)(=O)O)cc(S(=O)(=O)O)c45)ccc3C)c2)c1,?,-,.,-,2µM,-
Cc1cc(=O)oc2cc(OCC(=O)NCCc3nc4ccccc4[nH]3)ccc12,-,.,.,.,?,-
COC(=O)[C@@H]1[C@@H](O)[C@]2(O)c3ccccc3O[C@]2(c2ccccc2)[C@H]1c1ccccc1,-[11.4 µM],.,.,.,-[11.4 µM],-[11.5 µM]
CC(C)(SCc1ccccc1)[C@H](N)C(=O)O,-[11.4 µM],-,.,-,-[11.4 µM],-[11.5 µM]
OCCNc1ncnc2nc[nH]c12,-[11.4 µM],-,.,-,-[11.4 µM],-[11.5 µM]
SMILES,HADH2 inhib,A350 autofl,GBA activity,4-MU autofl,HSD17B inh,AID923
CN=C1N[C@H](c2ccccc2)N(c2ccccc2)S1,?,.,.,.,2µM,-
CC[C@H](C)C(=O)O[C@@H]1CCC=C2C=C[C@H](C)[C@@H](CC[C@H]3C[C@@H](O)CC(=O)O3)[C@H]21,-,?,.,1.1e-08M,.,.
COc1ncc2nc(-c3cc(F)cc(F)c3)c(=O)n(CCC#N)c2n1,-,?,.,?,32µM,-
Cc1cc(=O)oc2cc(O[C@@H]3O[C@H](C(=O)O)[C@@H](O)[C@H](O)[C@H]3O)ccc12,.,.,.,.,31.6µM,-
COc1ccccc1CCn1cnc2c3cc(C)ccc3n(C)c2c1=O,?,1.8e-08M,?,5.8e-08M,32µM,-
CC(=O)c1cccc(NC(=O)c2ccc(N(C)S(C)(=O)=O)cc2)c1,-,?,-,-,-,-
FC(F)C(F)(F)C(F)(F)C(F)(F)c1cc(-c2ccccc2)n[nH]1,-,.,.,.,-,-
Cc1cc(=O)oc2cc(OCC(O)CN3CCN(c4ccc(F)cc4)CC3)ccc12 (stereo not given),?,?,-,-,-,-
COc1ccc(-c2cc3nc4n(c(=O)c3s2)CCC4)cc1,-,4.9e-07M,-,4.03e-07M,12.6µM,-
COc1cc(C(=O)OCC(=O)NC2CCCC2)cc(NC(=O)c2ccco2)c1OC,-,1.8e-08M,-,1.9e-08M,?,-
COc1ccc2c(c1)c1ncn(CCN3CCCC3)c(=O)c1n2C,25µM,6.7e-07M,-,9.5e-07M,25µM,-
